The source of these data is PubChem BioAssay (NCI).

About 83,000 compounds went through this panel and 20% of them were active in at least one assay; those are over-represented in the sample as a whole.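 Values shown are percent growth following 48 h exposure of cells in 96-well plates to a single concentration of compound; below 10 was considered active.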 Active and inactive are the calls of the source.

This assay deals with HL-60(TB) leukemia. Description: NCI-60 one-dose screen, 48 h (100 = growth as untreated, 0 = no growth, -100 = all killed). To be noted: 10 µM unless noted.
On to `COc1ccc(C2C3CCc4ccccc4C3=NN2C(=O)c2cc(OC)c(OC)c(OC)c2)cc1O` (centres undefined), for which the growth is 84.7% (inactive). In the case of `Nc1nc(N)c2cc(Sc3ccc4ccccc4c3)ccc2n1`, the growth was 31.4% (inactive).

For the compound `CCc1cc2c(cc1N1CCC(N3CCOCC3)CC1)C(C)(C)c1[nH]c3cc(C#N)ccc3c1C2=O`, the growth was -6.15% (active). As for `C[C@@H](c1ccc2c(c1)[nH]c1ccc(Cl)cc12)c1nc2ccc(Cl)cc2[nH]1`, the figure is 0.0537% (active); as for `FC(F)(F)c1cccc(CNC2CCN(CCc3ccccc3)CC2)c1`, 46.2% (inactive); as for `CCCCCN(CCCCC)CC(O)c1cc(C)c2ccc3cc(C(C)C)ccc3c2c1` (centres undefined), -29.6% (active). `CC(C)(C)n1cc(-c2ccnc(NCCCNS(=O)(=O)c3ccccc3)c2)c(-c2cccc(O)c2)n1`: the growth was 32.8% (inactive). As to `Fc1cc2c(cc1Cl)N(c1ncnc3ccc(-c4cnc5cnccn45)cc13)CC2`, the growth is -7.92% (active). Under `CCCCC1CCCC12NC(=O)NC2=O` (centres undefined) stands 84.6% (inactive). As for `CC1(c2ccc3ccccc3c2)CCC(=O)O1` (centres undefined), the figure is 92.7% (inactive); as for `Nn1c(CN2CCN(c3cc4c(cc3F)c(=O)c(C(=O)O)cn4C3CC3)CC2)n[nH]c1=S`, 101% (inactive); as for `O=C(Nc1ccc2ccccc2c1)c1cc2ccccc2cc1O`, 79.7% (inactive). Under `O=C(/C=C(O)/C=C/c1ccc(SC(F)(F)F)cc1)/C=C/c1ccc(SC(F)(F)F)cc1` stands 81.9% (inactive); under `CC1(C)CC(C(=O)OCCCCCCCCCCC[P+](c2ccccc2)(c2ccccc2)c2ccccc2)C(C)(C)N1O` (centres undefined), -70.8% (active).
